Screening results (PubChem)
Sampled rows, rich in hits. Any-hit rate of the full collection: about 6.5%.
VACV Venus inh: vaccinia inhibition (Venus reporter); AID 720580; Potency, µM (highest dose often 36.5 µM), without a hit: top-dose activity change, negative = inhibition, actives largely listed as inhibitors; Vaccinia virus Venus reporter expression, fluorescence; 330,000 tested, 0.46% active; calls by dose curve; tested in A549 cells; further: potency means the concentration at half of the fitted maximal effect; nearly all actives have a fitted effect of over 30% in size
Vaccinia mCherry: vaccinia inhibition (mCherry reporter) | AID 720579 | Potency, µM (doses to about 36.5 µM), without a hit: at the top dose activity change, negative = inhibition, usual class: inhibitors | 310,000 tested, 0.63% active | Vaccinia virus mCherry reporter infection, fluorescence; calls by dose curve; tested in A549 cells; further: potency means the concentration at half of the fitted maximal effect; nearly all actives have a fitted effect of over 35% in size
HCMV inh: human cytomegalovirus inhibition; activity change, negative = inhibition, % at 57.5 µM; 410,000 tested, 4.5% active; HFF cells, HCMV-luciferase reporter, 72 h; hits give low values; in the data active means activity change below about -60%; inconclusive means no clear call, values can overlap the other calls; inactive means above about -39%
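Screen run at 2 compound doses on HFFs infected with reporter HCMV, MOI 1 PFU/cell. Luciferase activity from cell lysates at 72 h post infection gave inhibition relative to buffer-only and Salinomycin wells.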
MARV entry inh: blocks Marburg virus binding to or entry into cells; Marburg virus pseudotyped entry inhibition, cell reporter; AID 540276; Potency, µM (highest dose often 37.8 µM), for inactives: at the top dose activity change, negative = inhibition, actives largely listed as inhibitors; 300,000 tested, 1.8% active; calls by dose curve; tested in HEK293 cells; further: potency means the concentration at half of the fitted maximal effect
LASV entry inh: inhibitors of Lassa virus binding or cell entry | Lassa virus pseudotype entry inhibition, cell reporter | Potency, µM (doses to about 37.9 µM), without a hit: at the highest dose activity change, negative = inhibition, hits mostly inhibitors | 300,000 tested, 1.2% active | AID 540256; calls by dose curve; tested in HEK293 cells; further: potency means the concentration at half of the fitted maximal effect; nearly all actives have a fitted effect of over 50% in size
FMDV antiviral: blocks foot and mouth disease virus; FMDV antiviral cell-based qHTS; Potency, µM (series often up to 57.9 µM), inactives show top-dose activity change, negative = inhibition, usual class: inhibitors; 410,000 tested, 1.2% active; calls by dose curve; tested in HEK293T cells; further: read-out not given here; potency means the concentration at half of the fitted maximal effect; nearly all actives have a fitted effect of over 45% in size
Active calls of the source: *; ! = repeats disagree; [ ] = remark or other dose. On the % scale 0 is the no-effect control and ±100 the full control effect.

What do the screens show for `COc1ccccc1CC(=O)Nc1ccccc1O`?
HCMV inh: -11.8; MARV entry inh: 26.8%; LASV entry inh: -2.0%; FMDV antiviral: 8.1%

Results for COc1ccc(N2CCN(C(=O)c3ccc(CNS(=O)(=O)c4ccc(C)cc4)cc3)CC2)cc1 ?
VACV Venus inh: -26.2%; Vaccinia mCherry: -23.2%; HCMV inh: inconclusive; MARV entry inh: inconclusive; LASV entry inh: inconclusive; FMDV antiviral: -28.5%

How did COc1ccccc1N1CCN(C(=O)c2ccc(Nc3nc4ccccc4n4nnnc34)cc2)CC1 do in these assays?
VACV Venus inh: 0.6%; Vaccinia mCherry: -7.3%; HCMV inh: -10.0; MARV entry inh: -10.3%[46.1 µM]; LASV entry inh: 9.1%[46.1 µM]; FMDV antiviral: 7.3%

What do the screens show for `O=C1OCCC1Sc1nnc(-c2ccc(Cl)cc2Cl)o1` (stereo not given)?
VACV Venus inh: -12.3%; Vaccinia mCherry: -8.5%; HCMV inh: -29.6; MARV entry inh: 5.01µM*; LASV entry inh: inconclusive; FMDV antiviral: inconclusive

How did Cc1cccc(CNS(=O)(=O)c2ccc(-c3coc(C)n3)cc2)c1 do in these assays?
VACV Venus inh: -6.2%; Vaccinia mCherry: -5.1%; HCMV inh: -6.4; LASV entry inh: 6.1%[46.1 µM]; FMDV antiviral: -6.3%

How did COc1ccc(CC2C(=O)NC(C)C(=O)N(C)C3Cc4ccc(cc4)Oc4cc(ccc4O)CC(C(=O)NC(C)C(=O)NC(C)C(=O)N2C)N(C)C3=O)cc1 (stereo not given) do in these assays?
VACV Venus inh: inconclusive; Vaccinia mCherry: inconclusive; HCMV inh: -100.8*; MARV entry inh: inconclusive; LASV entry inh: inconclusive; FMDV antiviral: 0.0%

Results for CCc1nnc(N2CCN(c3ncnc4c3oc3ccccc34)CC2)s1 ?
VACV Venus inh: -6.3%; Vaccinia mCherry: -12.3%; HCMV inh: inconclusive; MARV entry inh: 0.0%; LASV entry inh: 4.4%; FMDV antiviral: 22.4µM*

What do the screens show for `CCC1=Nc2cc(C(=O)NCc3ccccc3Cl)ccc2Sc2ccc(C)cc21`?
VACV Venus inh: -24.0%; Vaccinia mCherry: inconclusive; HCMV inh: -13.7; LASV entry inh: -24.1%[46.1 µM]; FMDV antiviral: 7.9%

Results for Cc1cnc(SCc2ccccn2)nc1C1CCCN(C(=O)c2ccc3c(c2)OCO3)C1 (stereo not given) ?
VACV Venus inh: -24.6%; Vaccinia mCherry: -18.9%; FMDV antiviral: -19.0%

How did COc1cc(/C=N/N2C(=O)C3C4c5ccccc5C(c5ccccc54)C3C2=O)ccc1O (stereo not given) do in these assays?
VACV Venus inh: -11.9%; Vaccinia mCherry: -4.5%; HCMV inh: 24.8; MARV entry inh: inconclusive; LASV entry inh: 12.6µM*; FMDV antiviral: -12.9%

What do the screens show for `CC1=Nc2ccccc2N=C(NC(=O)CSC(=S)N2CCCCC2)C1c1ccccc1` (stereo not given)?
VACV Venus inh: -15.0%; Vaccinia mCherry: -21.1%; HCMV inh: 10.1; MARV entry inh: 10µM*; LASV entry inh: -5.0%[46.1 µM]; FMDV antiviral: -12.0%

Results for CCCN1C(=O)/C(=C/c2cc(C)n(C)c2C)SC1=Nc1ccc(OC)cc1 ?
VACV Venus inh: inconclusive; HCMV inh: -2.1; MARV entry inh: inconclusive; LASV entry inh: inconclusive; FMDV antiviral: -22.3%

Results for COC(=O)Cc1csc(Nc2ccc(Cl)cc2)n1 ?
VACV Venus inh: -6.0%; Vaccinia mCherry: inactive; HCMV inh: -20.7; MARV entry inh: inconclusive; LASV entry inh: 19.3%; FMDV antiviral: -15.5%

How did Cc1ccc(Nc2nc(N)nc(CCl)n2)cc1 do in these assays?
VACV Venus inh: -7.5%; Vaccinia mCherry: inactive; HCMV inh: -108.1*; MARV entry inh: inconclusive; LASV entry inh: inconclusive; FMDV antiviral: 6.8%

Results for Cc1ccc(NC(=O)Cc2cc(C(=O)O)c3ccccc3n2)c(C)c1 ?
HCMV inh: inconclusive; MARV entry inh: 11.6µM*; LASV entry inh: 14.6µM*; FMDV antiviral: inconclusive

How did CCN(CC(=O)NCc1ccc(Cl)cc1)C(=O)c1cnc(Cl)c(Cl)c1 do in these assays?
VACV Venus inh: -8.4%; Vaccinia mCherry: inactive; HCMV inh: -62.6*; MARV entry inh: 5.1%[46.1 µM]; LASV entry inh: -3.6%; FMDV antiviral: 3.0%

What do the screens show for `CSc1ncccc1C(=O)NCC1Cc2cc(-c3cnccn3)ccc2O1` (stereo not given)?
VACV Venus inh: 6.5%; Vaccinia mCherry: -2.4%; FMDV antiviral: -7.6%

What do the screens show for `Cc1ccc(-c2cnco2)cc1`?
HCMV inh: 79.2; FMDV antiviral: -4.4%

Results for COc1ccc(N(CC(=O)N/N=C/c2ccc(OC3CSC3)cc2)S(=O)(=O)c2ccccc2)cc1 ?
VACV Venus inh: -18.8%; Vaccinia mCherry: -22.5%; HCMV inh: inconclusive; MARV entry inh: inconclusive; LASV entry inh: inconclusive; FMDV antiviral: -19.3%

Results for O[C@H]1CN(Cc2cccs2)[C@@H](c2ccccc2)C[C@@H]1n1cc(-c2ccc(F)cc2)nn1 ?
VACV Venus inh: -16.6%; Vaccinia mCherry: inactive; HCMV inh: -18.7; FMDV antiviral: -14.4%
